IL-1B inflam inh – inhibitors of inflammasome signaling (IL-1 beta secretion) | activity change, % at 57.5 µM | 360,000 tested, 4.7% active | THP-1 LPS/ATP IL-1B secretion, AlphaLISA, 16 h; active compounds read low; in the data active = activity change below about -50%; inconclusive = mostly about -30% to -49%
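Secreted IL-1B measured by AlphaLISA bead assay after 16 h compound exposure of THP-1 cells; compounds (final up to 57.5 uM) added 1 h before LPS (250 ng/mL) and ATP (1.25 mM) stimulation; lower signal means less secretion.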
DT40 TDP1 CPT – DT40-hTDP1 cell growth loss with CPT; 420,000 tested, 12% active; Potency, µM (series often up to 46.2 µM), most hits filed as inhibitors; chicken DT40 Tdp1-/-;hTDP1 cells + 20 nM CPT, ATP luminescence, 48 h; also: nearly all actives have a fitted effect of over 55% in size
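Cell growth measured by CellTiter-Glo luminescence after a minimum 48 h, 37 C compound exposure with 20 nM CPT in Tdp1-knockout DT40 cells stably expressing hTDP1, seeded 400/well; qHTS titration format.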
HT1080 IDH1KD tx – HT-1080 IDH1 knockdown cell toxicity (counter line); HT-1080 IDH1 knockdown viability, ATP luminescence, 48 h; Potency, µM (top dose mostly 46.1 µM), usual class: cytotoxic; 360,000 tested, 2% active; AID 686971
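Viability of IDH1-knockdown HT-1080 fibrosarcoma cells was assessed by CellTiter-Glo after 48 h at 37 °C with titrated compound; concentration-effect curves were classified by fit quality and response size.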
TDP1 cell noCPT – qHTS for Inhibitors of human tyrosyl-DNA phosphodiesterase 1 (TDP1): qHTS in cells in absence of CPT; DT40 Tdp1-/- hTDP1 cells, no CPT, ATP luminescence, 48 h; Potency, µM (top dose mostly 46.2 µM), hits mostly inhibitors; 420,000 tested, 15% active; AID 686978, 2013; also: nearly all actives have a fitted effect of over 55% in size
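Growth of hTDP1-complemented DT40 Tdp1-knockout cells is measured by ATP luminescence after at least 48 hr compound exposure at 37 °C, with DMSO substituting for the 20 nM CPT used in the parallel screen.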
HT1080NT lethal – kills 2HG-producing HT-1080-NT fibrosarcoma cells; 360,000 tested, 1.6% active; Potency, µM (titrated, usually from 46.1 µM), actives largely listed as cytotoxic; HT-1080-NT fibrosarcoma viability, CellTiter-Glo ATP luminescence, 48 h;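 also: NT is the 2HG producing partner of a matched IDH1 knockdown line; nearly all actives have a fitted effect of over 55% in size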
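Toxicity toward the 2HG-producing NT line was scored as %Activity, normalised to DMSO and no-cell wells, from CellTiter-Glo luminescence after 48 hours' treatment.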
Each line names hits and unclear results; the compound was inactive in the other large screens. In the library only some 19% were active in any assay of this set; here they are far more common. Unless noted, calls follow the shape of the dose curve; as a rule, active = well fitted curve in the direction sought with a large enough effect; inconclusive = small, poorly fitted or top-dose-only effect, or another doubt; inactive = no such curve, though single readings can be large; an effect the other way counts as inactive or inconclusive.

COc1ccccc1CNc1ncnc2c1nnn2C	none (no result: IL-1B inflam inh, HT1080 IDH1KD tx, HT1080NT lethal)
COc1ccc(Cc2nc3ccc(C(=O)NCCc4ccccc4)cc3o2)cc1	DT40 TDP1 CPT 25.9µM, TDP1 cell noCPT inconclusive (no result: IL-1B inflam inh, HT1080 IDH1KD tx, HT1080NT lethal)
O=C(CCCC(=O)Nc1cccc(Br)c1)N/N=C/c1cc([N+](=O)[O-])ccc1O	DT40 TDP1 CPT 5.8µM, HT1080 IDH1KD tx inconclusive, TDP1 cell noCPT 5.17µM
O=C(Nc1cccc(F)c1)c1ccc(-c2cccnc2)c2ccoc12	IL-1B inflam inh inconclusive, DT40 TDP1 CPT inconclusive, TDP1 cell noCPT inconclusive, HT1080NT lethal inconclusive
COc1cc(NC(=O)c2cc3c(C)nc4ccccc4c3o2)cc(OC)c1OC	DT40 TDP1 CPT 8.2µM, TDP1 cell noCPT 12µM
Cc1cccc2c1-c1sc(C(=O)NCCc3ccc(Cl)cc3)cc1CO2	DT40 TDP1 CPT 13µM, TDP1 cell noCPT 7.3µM (no result: IL-1B inflam inh, HT1080 IDH1KD tx, HT1080NT lethal)
Cc1ccc(OCCC(=O)Nc2ccc(S(=O)(=O)N3CCCC3)cc2)cc1	IL-1B inflam inh inconclusive, DT40 TDP1 CPT inconclusive, TDP1 cell noCPT 14.6µM
COC(=O)c1cc(-c2ccccc2)sc1NC(=O)CN1C(=O)c2ccccc2C1=O	IL-1B inflam inh -62
Nc1[nH]c(C(=O)c2ccccc2)c(-c2ccc(Cl)cc2Cl)c1C(=O)NCCc1c[nH]c2ccccc12	DT40 TDP1 CPT inconclusive, HT1080 IDH1KD tx inconclusive, TDP1 cell noCPT inconclusive, HT1080NT lethal inconclusive
CCC(=O)Nc1cc(ON=C(C)C)cc([N+](=O)[O-])c1	none
O=C(CC1(O)C(=O)N(Cc2ccccc2Cl)c2ccccc21)c1ccco1 (configuration not stated)	DT40 TDP1 CPT 3.3µM, TDP1 cell noCPT 3.7µM
CCS(=O)(=O)N1CCN(c2ccc(C(=O)NC3C4CC5CC(C4)CC3C5)cc2[N+](=O)[O-])CC1 (configuration not stated)	DT40 TDP1 CPT 8.2µM, TDP1 cell noCPT 8.2µM
Cc1ccc(NC(=O)C[n+]2cc(-c3ccccc3)n3c2CCC3)cc1	TDP1 cell noCPT inconclusive
Cc1cc(NC(=O)C(C)Oc2ccc(Cl)cc2Cl)no1 (configuration not stated)	none
COc1cc(Cl)c(NC(=O)c2cc(S(=O)(=O)N3CCCCC3)c[nH]2)c(OC)c1	none (no result: IL-1B inflam inh, HT1080 IDH1KD tx, HT1080NT lethal)
O=C(CSc1ccc2nnc(-c3cccnc3)n2n1)c1ccccc1	none
COc1ccc(-c2[nH]ncc2/C=N/NC(=O)c2cccc([N+](=O)[O-])c2)cc1OC	none
CCC(C)(C)C1CCc2[nH]nc(C(=O)N/N=C(\C)c3ccco3)c2C1 (configuration not stated)	IL-1B inflam inh -87, DT40 TDP1 CPT inconclusive, HT1080 IDH1KD tx inconclusive, TDP1 cell noCPT inconclusive, HT1080NT lethal inconclusive
C=CCC[C@H](Cc1ccc(F)cc1)C(=O)OC[C@@H](Cc1c[nH]c2ccccc12)NC(=O)[C@H](CC=C)CC(=O)NCCO	DT40 TDP1 CPT 20.6µM, TDP1 cell noCPT 16.4µM
CC(/C=N/NC(=O)c1c(Br)cnn1C)=C\c1ccccc1	IL-1B inflam inh -52, TDP1 cell noCPT inconclusive
O=C(CSCC(=O)Nc1ccccc1)N/N=C/c1c(O)ccc2ccccc12	DT40 TDP1 CPT 4.5µM, HT1080 IDH1KD tx 1.6µM, TDP1 cell noCPT 4.5µM, HT1080NT lethal 3.2µM
CCOC(=O)C1(C)CCN1C(=O)c1cccc(OC)c1 (configuration not stated)	none
CCN(CC)C(=O)c1cccc(-c2csc(C(O)c3ccco3)n2)c1 (configuration not stated)	DT40 TDP1 CPT 21µM, TDP1 cell noCPT inconclusive
Cc1ccccc1NC(=O)CCS(=O)(=O)c1cccc2nonc12	none
CCOc1cccc(C2c3c(oc4ccc(F)cc4c3=O)C(=O)N2CCOC)c1 (configuration not stated)	none (no result: IL-1B inflam inh, HT1080 IDH1KD tx, HT1080NT lethal)
Oc1ccc(-c2n[nH]c(C(F)(F)F)c2-c2ccccc2)c(O)c1	IL-1B inflam inh -78, DT40 TDP1 CPT 1.8µM, HT1080 IDH1KD tx 10µM, TDP1 cell noCPT 1.6µM
COc1ccc(/C=C/C(=O)CC(=O)/C=C/c2cccc(O)c2OC)cc1O	DT40 TDP1 CPT 6.6µM, TDP1 cell noCPT 3µM (no result: IL-1B inflam inh, HT1080 IDH1KD tx, HT1080NT lethal)
Cc1onc(-c2ccccc2)c1C(=O)N1CCCN(C(=O)c2c(-c3ccccc3)noc2C)CC1	none
O=C(NCCCN1CCN(c2ccccc2)CC1)c1ccc2nc(CCc3ccccc3)oc2c1	DT40 TDP1 CPT 3.66µM, TDP1 cell noCPT 4.61µM (no result: IL-1B inflam inh, HT1080 IDH1KD tx, HT1080NT lethal)
CC(=O)c1ccc(N2CCN(C(=O)CCCCn3c(=O)[nH]c4ccccc4c3=O)CC2)cc1	DT40 TDP1 CPT 13µM, TDP1 cell noCPT 16µM (no result: IL-1B inflam inh, HT1080 IDH1KD tx, HT1080NT lethal)
CCc1cc(CNC(=O)CC2C(=O)NCCN2Cc2ccc(-c3ccccc3)cc2)on1 (configuration not stated)	TDP1 cell noCPT inconclusive
Cc1cc(OC(F)F)ccc1NC(=O)Nc1ccc([N+](=O)[O-])cc1	IL-1B inflam inh inconclusive, DT40 TDP1 CPT 15µM, TDP1 cell noCPT 18µM
COc1ccc(C(=O)N2CC(c3ccc(Cl)cc3)CC2=O)cc1 (configuration not stated)	none
CC1(C)C([N+](=O)[O-])C(c2ccc(Cl)cc2)NC(c2ccc(Cl)cc2)C1[N+](=O)[O-] (configuration not stated)	none
O=C(C[C@H]1CC[C@@H]2[C@H](COC[C@H](O)CN2Cc2cccc(C(F)(F)F)c2)O1)NCCc1ccccc1	DT40 TDP1 CPT 21µM, HT1080 IDH1KD tx inconclusive, TDP1 cell noCPT 13µM
Cc1cccc(C(=O)Nc2sc(-c3ccccc3)cc2C(=O)O)c1	DT40 TDP1 CPT inconclusive, TDP1 cell noCPT inconclusive
CSc1nsc(NN)n1	none
CCN1C(=O)c2cccc3c(S(=O)(=O)N(C(=O)c4cccnc4)c4ccc(OC)cc4)ccc1c23	DT40 TDP1 CPT inconclusive, HT1080 IDH1KD tx inconclusive, TDP1 cell noCPT 11.6µM, HT1080NT lethal inconclusive
O=C1/C(=C/c2ccccc2)SC(=S)N1C1CCS(=O)(=O)C1 (configuration not stated)	DT40 TDP1 CPT 23.1µM, TDP1 cell noCPT inconclusive
CN(C)CCOC1c2ccccc2CCc2ccc3ccccc3c21 (configuration not stated)	IL-1B inflam inh -86, DT40 TDP1 CPT inconclusive, HT1080 IDH1KD tx 16µM, TDP1 cell noCPT 21µM, HT1080NT lethal 21µM
CC(=O)/C(N=Nc1ccc(SC(F)F)cc1)=C(\C)O	none
COc1cccc2cc(C(=O)OC(C)C(=O)c3ccc(C)cc3)c(=O)oc12 (configuration not stated)	none
COc1ccccc1NS(=O)(=O)c1ccc2c(c1)n(C)c(=O)n2C	DT40 TDP1 CPT inconclusive, TDP1 cell noCPT inconclusive
CCOC(=O)c1ccccc1NC(=O)c1cc2c(s1)-c1c(C)cccc1OC2	none (no result: IL-1B inflam inh, HT1080 IDH1KD tx, HT1080NT lethal)
COc1ccc(OC)c(CCNC(=O)Cn2cccc2C(=O)c2ccccc2)c1	DT40 TDP1 CPT 7.3µM, TDP1 cell noCPT inconclusive
Cc1cccc(NC(=O)c2ccc(Cn3cc(C(F)(F)F)ccc3=O)cc2)c1	none
CCOc1c(Br)cc(C(N)=O)cc1OC	none
C/C(=N\NC(=O)c1ccc(NS(=O)(=O)c2cccs2)cc1)c1ccc(C(C)(C)C)cc1	DT40 TDP1 CPT 7.3µM, HT1080 IDH1KD tx inconclusive, TDP1 cell noCPT 9.2µM, HT1080NT lethal inconclusive
